Screening results (PubChem BioAssay)
Rows were chosen to be rich in hits. Some 3.3% of all compounds tested hit in one or more screens of this group.
SMARCA2 act: activators of SMARCA2 function | MG213 cells, MMTV-luciferase reporter, dexamethasone, overnight | activation, % at 9.1 µM | 370,000 compounds, 1% hits | AID 652017; in the data active = activation above about 7.8%;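 note: 0% = vehicle wells and 100% = reference activator wells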
697 NFkB inh: inhibitors of the PMA/ionomycin-induced NF-kB reporter in 697 B cells | 697 B-cell NF-kB luciferase reporter, 16 h | inhibition, % at 4 µM | 330,000 compounds, 0.33% hits | AID 435022; in the data active = inhibition above about 35%
Gli-Sufu block: Gli-Sufu pathway antagonism | inhibition, % at 5 µM | Sufu-KO-LIGHT fibroblasts, Gli luciferase reporter luminescence | AID 588413 | 340,000 compounds, 0.74% hits;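 active = inhibition above about 55%, limit read from the data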;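 note: 0% = DMSO-treated cells and 100% = wells with medium but no cells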
esBAF inh: SWI/SNF esBAF complex inhibition; mouse ES cells, Bmi1-luciferase knock-in reporter, 24 h; 100% = twice the neutral-well signal; AID 602393; reporter increase, % at 12.5 µM; 350,000 compounds, 2% hits; in the data active = activation above about 40%; inconclusive = no clear call, values can overlap the other calls;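 note: 0% = median of the plate's neutral control wells and 100% = double that signal; a rise in the Bmi1 reporter signal indicates esBAF inhibition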
Jurkat NFkB inh: inhibitors of the PMA/ionomycin-induced NF-kB reporter in Jurkat cells; PMA/ionomycin-induced NF-kB luciferase reporter, luminescence; inhibition, % at 4 µM; 330,000 compounds, 0.53% hits; in the data active = inhibition above about 50%
esBAF Ring1 qPCR: esBAF inhibition confirmed by Ring1 de-repression; shares compounds with esBAF inh; 550 tested, under 10 active; mouse ESC E14, Ring1 mRNA RT-qPCR fold change; AID 743176; fold change at 33 µM;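 active = Ring1 gene expression raised more than 2-fold over untreated cells in both replicates at either tested dose; inconclusive = only one replicate above 2-fold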;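 note: Ring1 transcript normalised to actin housekeeping signal by TaqMan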
Fgf4 repress: confirmation of esBAF inhibitors: Fgf4 repression in mouse ESCs; 550 compounds, 4% hits; shares compounds with esBAF inh; Fgf4 expression fold change at 33 µM; mouse ESC E14, Fgf4 mRNA qPCR fold change; stronger effect = lower value;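 active = Fgf4 expression under 0.8 fold of control in both repeat measurements at one or both tested doses; inconclusive = under 0.8 fold in just a single repeat measurement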;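 note: Fgf4 transcript normalised to actin in duplex TaqMan qPCR; cells exposed to compound for 24 h before lysis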
esBAF Bmi1 qPCR: esBAF inhibition confirmed by Bmi1 de-repression; fold change at 33 µM; shares compounds with esBAF inh; 550 tested, under 10 active; AID 743180; mouse ESE14 ES cells, Bmi1 mRNA qPCR fold; stronger effect = higher value;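 active = Bmi1 expression fold change above 6 at either tested concentration, seen in replicate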
A549 tox SP: A549 cell cytotoxicity | shares compounds with esBAF inh | AID 743188 | cell viability change % (negative = cytotoxic), % at 25 µM, hits read low | 550 tested, under 10 active | plate reader; call rule not given here
HepG2 cytotox SP: kills or reduces viability of HepG2 cells. 550 compounds, 4% hits. activity change, negative = inhibition, % at 25 µM. HepG2 cytotoxicity, plate reader; stronger effect = lower value. shares compounds with esBAF inh; in the data active = activity change below about -50%
HEK293 tox SP: HEK293 cell cytotoxicity at single point; shares compounds with esBAF inh; plate reader; activity change, negative = inhibition, % at 25 µM, hits read low; 550 compounds, 3% hits; AID 743190; in the data active = activity change below about -38%, passing the limit was not always enough
The depositor's hits bear a star; ? = inconclusive; nt = not tested or not shown.

SMILES	SMARCA2 act	697 NFkB inh	Gli-Sufu block	esBAF inh	Jurkat NFkB inh	esBAF Ring1 qPCR	Fgf4 repress	esBAF Bmi1 qPCR	A549 tox SP	HepG2 cytotox SP	HEK293 tox SP
COc1ccc2cc(C(=O)N(C)CC(=O)Nc3ccccc3Br)ccc2c1	5.4	-23.1	-13.5	60.2*	-63.6	1.06	0.875	1.58	-0.5	-3.2	22.9
CN(CC(=O)Nc1ccccc1Br)C(=O)c1cc2c(s1)CCCCC2	2.3	-63.4	-42.8	67.1*	-59.7	0.898	0.818	1.66	-2.3	-29.0	-21.0
CSc1cccc(NC(=O)N2CCc3ccc(NC(=O)c4ccccn4)cc3C2)c1	1.6	-68.9	-9.7	60.0*	-88.2	0.926	1.01	1.25	-24.5	-17.8	-16.9
CC(=O)c1c(C)[nH]c(C(=O)OCc2ccc(Br)cc2)c1C	-4.1	-85.7	12.3	63.5*	-9.7	1.38	1.07	2.03	-7.8	-24.5	-22.0
Cc1cccnc1CCNC(=O)c1ccc(OC2CCN(Cc3ccccn3)CC2)cc1	-0.7	-29.0	nt	-4.4	17.8	nt	nt	nt	nt	nt	nt
Cc1ccc(NC(=O)C2CCCN(c3ncccn3)C2)cc1F (configuration not stated)	6.0	-17.3	-73.5	72.6*	-98.6	1.34	?	1.61	-0.4	-18.1	-7.2
Cc1ccc(NC(=O)C2CCCN(C(=O)c3ccc(Cl)cc3)C2)cc1C (configuration not stated)	0.2	-44.3	-14.7	68.9*	-44.0	0.981	1.09	1.46	-7.2	-29.0	-31.6
O=C(Nc1cccc(Cl)c1)N[C@@H]1CC[C@H](CCNC(=O)C2CCCC2)O[C@@H]1CO	nt	nt	nt	0.3	nt	nt	nt	nt	nt	nt	nt
COc1ccc(S(=O)(=O)Nc2cc(C(=O)NC3CCCCCC3)ccc2N2CCOCC2)cc1	nt	4.4	3.5	37.7	5.8	1.06	1	1.85	3.7	-46.1	-4.7
O/N=C\c1cnc(N2CCN(c3ccccc3)CC2)s1	6.7	-11.0	-2.0	84.3*	17.9	0.953	0.849	1.64	-6.9	-36.0	-7.8
S=C(Nc1ccc(Cl)cc1)c1nc2ccccc2s1	2.2	-99.5	-31.0	35.3	-77.6	nt	nt	nt	nt	nt	nt
Cc1cc2oc(=O)cc(CN3CCC(C)CC3)c2c(C)c1Cl	-2.0	-54.5	-54.8	58.8*	-27.8	1.05	0.851	1.43	-20.8	-33.8	-21.8
Cc1ccccc1Nc1nc(N)nc(COC(=O)[C@@H](NC(=O)c2ccco2)C(C)C)n1	-0.6	nt	-6.8	nt	nt	nt	nt	nt	nt	nt	nt
COc1ccc(NC(=O)c2cc(-c3cccs3)on2)cc1	1.4	1.8	-17.4	62.1*	-52.7	0.965	?	2.11	-10.9	-2.7	7.8
O=C(C[C@H]1C[C@H]2c3cc(NC(=O)Nc4ccccc4)ccc3O[C@H]2[C@@H](CO)O1)NC1CCCC1	nt	nt	nt	0.2	nt	nt	nt	nt	nt	nt	nt
O=C(C[C@@H]1C=C[C@@H](NC(=O)c2ccccc2)[C@@H](CO)O1)Nc1ccc(-c2ccccc2)cc1	nt	nt	nt	6.7	nt	nt	nt	nt	nt	nt	nt
Cc1cc(CN(C)C(=O)c2cc(COc3ccc4ncccc4c3)on2)on1	-5.3	-41.2	33.1	-5.6	36.9	nt	nt	nt	nt	nt	nt
Cc1ccc(/C=C2/NC(=O)N(Cc3ccccc3)C2=O)o1	-0.8	-41.6	-7.4	nt	-19.7	nt	nt	nt	nt	nt	nt
COCC(=O)Nc1ccc2c(c1)[C@@H]1C[C@@H](CC(=O)N3CCc4ccccc4C3)O[C@@H](CO)[C@@H]1O2	nt	nt	nt	5.2	nt	nt	nt	nt	nt	nt	nt
CN(C)C(=O)C[C@H]1CC[C@H]2[C@H](COc3ccc(NC(=O)Nc4cccc(Cl)c4)cc3C(=O)N2C)O1	nt	nt	nt	-4.6	nt	nt	nt	nt	nt	nt	nt
COc1ccc2c(c1)nc(-c1cccc(Br)c1)c(=O)n2C(c1ccccn1)c1nc2ccccc2[nH]1 (configuration not stated)	7.9*	nt	nt	72.4*	nt	1.39	1.05	2.05	0.6	-17.2	5.6
COc1cccc(-c2nc(-c3ccc(NC(=O)c4cccs4)cc3)no2)c1	4.5	-39.3	0.0	62.0*	-39.0	1.1	0.861	1.5	-15.0	-6.2	-18.3
COc1ccc(C(=O)Nc2ccc(N3CCN(C(=O)c4cccs4)CC3)cc2)cc1Br	-5.0	-34.0	19.6	8.5	15.2	nt	nt	nt	nt	nt	nt
O=c1oc(-c2ccccc2)cc2ccccc12	7.4	nt	nt	77.0*	nt	1.26	1.01	2.03	3.1	-12.8	-3.4
COc1cccc(S(=O)(=O)N2C[C@H](O)COC[C@H]3O[C@@H](CC(=O)N4CCOCC4)CC[C@@H]32)c1	nt	nt	nt	-1.4	nt	nt	nt	nt	nt	nt	nt
SMILES	SMARCA2 act	697 NFkB inh	Gli-Sufu block	esBAF inh	Jurkat NFkB inh	esBAF Ring1 qPCR	Fgf4 repress	esBAF Bmi1 qPCR	A549 tox SP	HepG2 cytotox SP	HEK293 tox SP
COc1ccccc1NC(=O)Cn1nnc(-c2ccccc2NC(=O)c2cc3ccccc3oc2=O)n1	2.9	-25.3	-16.2	65.7*	-11.2	1.05	0.872	1.5	-6.7	-2.6	-12.7
O=C(COc1ccc(F)cc1)c1c(O)cc(O)cc1O	6.4	2.5	-4.6	-14.1	-0.6	nt	nt	nt	nt	nt	nt
C[C@@H]1CN([C@@H](C)CO)C(=O)c2cc(-c3cccc(C#N)c3)cnc2O[C@H]1CN(C)C(=O)c1cnccn1	nt	nt	nt	1.0	nt	nt	nt	nt	nt	nt	nt
O=c1c(-c2nc3ccccc3s2)cccn1Cc1ccc(Cl)cc1	0.0	-18.4	-38.9	67.0*	-41.0	1.04	0.975	1.4	-10.2	3.4	-16.1
c1ccc2c(c1)Nc1cc3ccccc3cc1O2	-0.3	nt	-5.1	84.0*	nt	1.27	0.903	1.49	-1.7	-1.1	-8.5
Cc1cc(NS(=O)(=O)c2ccc(NC(=O)CSc3nnc(-c4ccncc4)n3-c3ccccc3)cc2)nc(C)n1	-3.3	nt	nt	nt	nt	nt	nt	nt	nt	nt	nt
C[C@@H]1CN([C@H](C)CO)C(=O)Cc2cc(NC(=O)Cc3ccccc3)ccc2O[C@H]1CN(C)S(=O)(=O)c1ccc(Cl)cc1	nt	nt	nt	1.5	nt	nt	nt	nt	nt	nt	nt
C(=N\N=C\c1ccccn1)/c1ccccn1	-1.3	3.0	11.4	8.5	-4.2	nt	nt	nt	nt	nt	nt
CC1Cc2nc(SCC(=O)Nc3ccc4c(c3)OCCO4)n(C)c(=O)c2S1 (configuration not stated)	-1.6	-21.6	6.8	8.8	-16.1	nt	nt	nt	nt	nt	nt
